# Assay results as given in PubChem BioAssay (Tox21).
# “And” between values parts separate entries of the source, which are not always exact repeats. Identical values can stand only once. Inconclusive results are not listed. A call without a number means that no potency is given here. Where a structure was tested more than once in an assay, its records may differ in their call. The source made the active and inactive calls. Calls come from the whole dose curve; as a rule, active = well fitted curve in the direction sought with a large enough effect in the repeat runs; inconclusive = weak or mixed curves; inactive = no such curve, though single readings can be large; an effect the other way counts as inactive or inconclusive.
# Experiment: qHTS assay for identifying genotoxic compounds that show differential cytotoxicity against isogenic chicken DT40 cell lines with known DNA damage response pathways - Rev3 mutant cell line (AID 743014); note: nearly all actives have a fitted effect of over 55% in size; note: potency is the fitted concentration of half-maximal effect
# Settings: chicken DT40 Rev3-/- viability, CellTiter-Glo, 40 h; series mostly up to 68.4 µM; activity, negative = cytotoxicity: at the top concentration
Structure (SMILES),Potency,"activity, negative = cytotoxicity"
Cc1ccc(C)c(OCCCC(C)(C)C(=O)O)c1,inactive,
Nc1ccn([C@H]2CC[C@@H](CO)O2)c(=O)n1,24.3 µM (active),
Oc1ccc(/C=C/c2cc(O)cc(O)c2)cc1,7.17 µM (active) and 15.5 µM (active) and 21.7 µM (active),
Cc1ccc(S(=O)(=O)NC(=O)NN2CCCCCC2)cc1,inactive and 68.6 µM (active),
NC(=O)NC1NC(=O)NC1=O (stereo unspecified),inactive,
CCCCCCCCCCCCCCCC(=O)O,inactive,
CC(C)[C@@H]1CC[C@@H](C)C[C@H]1O,inactive,
O=C(C1CCCCC1)N1CC(=O)N2CCc3ccccc3C2C1 (stereo unspecified),inactive,
C1N2CN3CN1CN(C2)C3,inactive,
COc1c2occc2cc2ccc(=O)oc12,inactive,
NC(N)=O,inactive and 17.2 µM (active),
COc1ccc2[nH]cc(CCNC(C)=O)c2c1,inactive,
OCCc1ccccc1,inactive,
CCCC(O)C(CC)CO (stereo unspecified),inactive,
CCCN(CCC)S(=O)(=O)c1ccc(C(=O)O)cc1,inactive,
Nc1ccc(S(=O)(=O)Nc2nccs2)cc1,inactive,
O=C(O)C(=O)O,inactive,

Structure (SMILES),Potency,"activity, negative = cytotoxicity"
O=C(O)CCCCCCCC(=O)O,inactive,
N=C(N)c1ccc(OCCCCCOc2ccc(C(=N)N)cc2)cc1,2.98 µM (active) and 2.16 µM (active) and 1.85 µM (active),
O=NO,inactive,
NC(N)=NC(=O)c1nc(Cl)c(N)nc1N,inactive,
Cc1cc(=O)[nH]c(=S)[nH]1,inactive,
O=C(O)c1[nH]n(-c2ccc(S(=O)(=O)O)cc2)c(=O)c1N=Nc1ccc(S(=O)(=O)O)cc1,,-0.161% (inactive)
NS(=O)(=O)c1cc(C(=O)O)c(NCc2ccco2)cc1Cl,inactive,
Cc1noc(NS(=O)(=O)c2ccc(N)cc2)c1C,inactive,
CCCCOC(=O)CC(CC(=O)OCCCC)(OC(C)=O)C(=O)OCCCC,inactive,
CC(O)CO (stereo unspecified),inactive,
O=C(O)c1cc(N=Nc2ccc(S(=O)(=O)Nc3ccccn3)cc2)ccc1O,inactive,
CCCCC1C(=O)N(c2ccccc2)N(c2ccccc2)C1=O,inactive,
CCCCC(CC)COC(=O)/C=C/c1ccc(OC)cc1 (stereo unspecified),inactive,
NC(=O)c1ccccc1O,inactive,
O=C(O)CS,inactive and 43.6 µM (active),
O=S(=O)(O)NC1CCCCC1,inactive,

# Experiment: qHTS assay for identifying genotoxic compounds that show differential cytotoxicity against isogenic chicken DT40 cell lines with known DNA damage response pathways - Rad54/Ku70 mutant cell line (AID 743015); note: nearly all actives have a fitted effect of over 60% in size; note: potency is the fitted concentration of half-maximal effect
# Settings: DT40 Rad54/Ku70 mutant viability, CellTiter-Glo, 40 h; series mostly up to 66.8 µM; activity change, negative = cytotoxicity: at the top concentration
row,Structure (SMILES),Potency
1,Cc1ccc(C)c(OCCCC(C)(C)C(=O)O)c1,inactive
2,Nc1ccn([C@H]2CC[C@@H](CO)O2)c(=O)n1,53.5 µM (active) and 24.3 µM (active)
3,NC(=O)NC1NC(=O)NC1=O (stereo unspecified),inactive
4,O=C(C1CCCCC1)N1CC(=O)N2CCc3ccccc3C2C1 (stereo unspecified),inactive
5,COc1ccc2[nH]cc(CCNC(C)=O)c2c1,inactive
6,OCCc1ccccc1,inactive
7,CCCC(O)C(CC)CO (stereo unspecified),inactive
8,Nc1ccc(S(=O)(=O)Nc2nccs2)cc1,inactive
9,O=C(O)CCCCCCCC(=O)O,inactive
10,N=C(N)c1ccc(OCCCCCOc2ccc(C(=N)N)cc2)cc1,2.66 µM (active) and 2.72 µM (active) and 1.65 µM (active)
11,O=NO,inactive
12,NS(=O)(=O)c1cc(C(=O)O)c(NCc2ccco2)cc1Cl,inactive
13,NC(=O)c1ccccc1O,inactive

# Experiment: qHTS assay to identify small molecule antagonists of the androgen receptor (AR) signaling pathway - cell viability counter screen (AID 743033; note: nearly all actives have a fitted effect of over 45% in size)
# Settings: AR-bla HEK293 viability, CellTiter-Glo luminescence, 16 h; series mostly up to 58.5 µM; activity change, negative = cytotoxicity: at the top concentration
row,Structure (SMILES),outcome
1,Cc1ccc(C)c(OCCCC(C)(C)C(=O)O)c1,inactive
2,Nc1ccn([C@H]2CC[C@@H](CO)O2)c(=O)n1,inactive
3,Oc1ccc(/C=C/c2cc(O)cc(O)c2)cc1,inactive
4,Cc1ccc(S(=O)(=O)NC(=O)NN2CCCCCC2)cc1,inactive
5,NC(=O)NC1NC(=O)NC1=O (stereo unspecified),inactive
6,CCCCCCCCCCCCCCCC(=O)O,inactive
7,CC(C)[C@@H]1CC[C@@H](C)C[C@H]1O,inactive
8,O=C(C1CCCCC1)N1CC(=O)N2CCc3ccccc3C2C1 (stereo unspecified),inactive
9,C1N2CN3CN1CN(C2)C3,inactive
10,COc1c2occc2cc2ccc(=O)oc12,inactive
11,O=C(c1ccccc1)c1ccccc1,inactive
12,NC(N)=O,inactive
13,Cn1c(=O)c2[nH]cnc2n(C)c1=O,inactive
14,COc1ccc2[nH]cc(CCNC(C)=O)c2c1,inactive
15,OCCc1ccccc1,inactive
16,CCCC(O)C(CC)CO (stereo unspecified),inactive
17,CCCN(CCC)S(=O)(=O)c1ccc(C(=O)O)cc1,inactive
18,Nc1ccc(S(=O)(=O)Nc2nccs2)cc1,inactive

row,Structure (SMILES),outcome
1,O=C(O)C(=O)O,inactive
2,O=C(O)CCCCCCCC(=O)O,inactive
3,O=NO,inactive
4,NC(N)=NC(=O)c1nc(Cl)c(N)nc1N,inactive
5,Cc1cc(=O)[nH]c(=S)[nH]1,inactive
6,O=C(O)c1[nH]n(-c2ccc(S(=O)(=O)O)cc2)c(=O)c1N=Nc1ccc(S(=O)(=O)O)cc1,inactive
7,NS(=O)(=O)c1cc(C(=O)O)c(NCc2ccco2)cc1Cl,inactive
8,Cc1noc(NS(=O)(=O)c2ccc(N)cc2)c1C,inactive
9,CCCCOC(=O)CC(CC(=O)OCCCC)(OC(C)=O)C(=O)OCCCC,inactive
10,CC(O)CO (stereo unspecified),inactive
11,O=C(O)c1cc(N=Nc2ccc(S(=O)(=O)Nc3ccccn3)cc2)ccc1O,inactive
12,CCCCC1C(=O)N(c2ccccc2)N(c2ccccc2)C1=O,inactive
13,CCCCC(CC)COC(=O)/C=C/c1ccc(OC)cc1 (stereo unspecified),inactive
14,NC(=O)c1ccccc1O,inactive
15,O=C(O)CS,inactive
16,O=S(=O)(O)NC1CCCCC1,inactive
17,Cc1cn([C@H]2C[C@H](N=[N+]=[N-])[C@@H](CO)O2)c(=O)[nH]c1=O,inactive
